Positions count from the first letter of the chain named. Whole data set: some 5,800 sequences, median “enrichment r” near 0.54, cut for the highest 2% near 16. The entries come from a sample that favours the highest values as a whole.
B1: chr2:205797254:205797461:+|3pUTR|ENSG00000118257|msi1|total|mutant (ssRNA)
RNA: GGGAGUUCUACAGUCCGACGAUCUCACCCUCCCAUGAUGCGCAGUGUUCAGAAAGCUGGUAAGUCCCCGGGAUUUCCAGAAGCCGCCUGCAGAAGAAGGUAAGUUUGAAAGCCACUCCAGGGGUCCUGAUGCUGUCAUGCUCACAACAGAGGAUUGAGCAUCA
B2: chr1:233671823:233671924:+|3pUTR|ENSG00000135750|msi1|total|mutant (ssRNA)
RNA: GGGAGUUCUACAGUCCGACGAUCUGCUGCUGUGGUCCGAAGCAGAUUUUAUACUUUUAACUGGAAACUUUGGGGUUUGCAUUCCGAUCAUUCCGCUGAUGGCUAAACCGCAAAAUUUAUAUUCCGAAGCAAAAAAAAAAAGCACAACAGAGGAUUGAGCAUCA
B3: chr3:133826890:133826991:-|3pUTR|ENSG00000154917|unk|total|mutant (ssRNA)
RNA: GGGAGUUCUACAGUCCGACGAUCUUUGAACGUGUUUCAGAUGUCAUGUGUUCCGUUUUUAUAUGUGUGUACAUAAUUAUAUACCGAGACCGACUUGUGUAUACACCUUCCACAAACACAUCCUCACGGAGAUACAUGUGCUCACAACAGAGGAUUGAGCAUCA
B4: chr4:140153917:140154018:-|5pUTR|ENSG00000196782|msi1|FALSE|bound_elsewhere (ssRNA)
RNA: GGGAGUUCUACAGUCCGACGAUCUUUGCAGUCGCCUCGGACUGUCCAUGUGUUUACUUCCCCCAGCCCGAGGAUUCGAUAUCUAGGUUCCUGUGAAAUGCAACUGAGCAGCCAAAGUACUUUGAGAACACGGGGCGGCAUAAACAACAGAGGAUUGAGCAUCA
B5: ENSG00000070961:be:win_2801|CDS|ENSG00000070961|bound_else_gene|NA|bound_elsewhere_windowed (ssRNA)
RNA: GGGAGUUCUACAGUCCGACGAUCGUCAUGCAUUCUAUCAACUUGUAGUAGUCUUUACACUCUUAUUUGCUGGAGAAAAGUUUUUUGACAUUGAUAGUGGAAGAAAUGCUCCUUUGCAUGCUCCUCCUUCAGAACAUUAUACUACAACAGAGGAUUGAGCAUCA
B6: chr10:122937732:122937852:-|CDS|ENSG00000119965|unk|total|mutant (ssRNA)
RNA: GGGAGUUCUACAGUCCGACGAUCGUAAGUGACAACUCAAAUAUACCCAACUCCGAGUUGCUGCCUUUUCUCCAGAAUUUAUGCCGUCAAGUUAAUCAUCUCCAUGUGGGAAAUAAGACCGAGUGUCAGGAAAACAUCACCAAGCAACAGAGGAUUGAGCAUCA
B7: chr4:168927217:168927233:+|3pUTR|ENSG00000129116|msi1_unk|FALSE|overlapping (ssRNA)
RNA: GGGAGUUCUACAGUCCGACGAUCAACCACCCAAAUGACCAAGGCAUAUAUAGUAUUUGGAGGAAUCAGGGGUUUGGAAGGAGUAGGGAGGAGAAUGAAGGAAAAUGCAACCAGCAUGAUUAUAGUGUGUUCAUUUAGAUAAAACAACAGAGGAUUGAGCAUCA
B8: chr7:123541454:123541562:-|3pUTR|ENSG00000128609|unk|total|mutant (ssRNA)
RNA: GGGAGUUCUACAGUCCGACGAUCUCCACCGUGUCAUUUUAUUUCCGUCAUUAUUGAAUUAUACCAUUUACUCUGUUUUCUUACCGUCUUAAUUUUAUUAUAUUUUGUUGUUACUGUAUUAUAUUUGAAAACCUUCAAAUCCGACAACAGAGGAUUGAGCAUCA
B9: chr17:58090057:58090109:+|3pUTR|ENSG00000264364|msi1_unk|FALSE|overlapping (ssRNA)
RNA: GGGAGUUCUACAGUCCGACGAUCGGGUAGGAUUAGCUUGAAUCUUUUUUUUCUUUACAUUUUUCUCCUGUCUGCUCCCUGCUUAGCCCUCAGUUUCCUCAUUCCUCUGGAGUUCUCUUAGAGCAGCCCCUGUUGUUAGUUGGCCAACAGAGGAUUGAGCAUCA
B10: chr1:228494639:228494729:+|3pUTR|ENSG00000168159|msi1_unk|total|mutant (ssRNA)
RNA: GGGAGUUCUACAGUCCGACGAUCGCCAUCGUGUCUCAUCUUGCUGUUAUCUCCCGCUCUUUCCCUCCUCCCAUUUCCUUCCGCCGUUGAAUUUUGCAAAGCUUGCCGCAGCCGCUCAGUUGCCUGCAGCAUCCUUGUGUGCCGCAACAGAGGAUUGAGCAUCA
B11: chr19:57593639:57593745:+|3pUTR|ENSG00000171649|unk|total|mutant (ssRNA)
RNA: GGGAGUUCUACAGUCCGACGAUCUGAACCUUCUUAUUUCUCUACAUUCUUGCCAUACUUGGUAUGGUCCGUCUUUUUAAUUUCCGUUGUUUUAACCGCUGUAUAACCGCAUCUGUCUGUGAUUUUAUUGCAUUUUUCUGGUAUCAACAGAGGAUUGAGCAUCA
B12: chr19:57593639:57593745:+|3pUTR|ENSG00000171649|unk|FALSE|unique (ssRNA)
RNA: B11 RNA with C68U, C69A, C83U, C84A, C95U, C96A, C106U, C107A
B13: chr1:20742972:20743075:-|3pUTR|ENSG00000127483|unk|FALSE|unique (ssRNA)
RNA: GGGAGUUCUACAGUCCGACGAUCUAACCCUUUCUUAUUUGUAUUUGUUUUAGUAUUGUGAAGUUGUGUUAAAUAGUACUAGCUAGAAAUACAAAUUUCUGGUUAUCAUUUCUCUUCCCUGUGGCACUUGACAUUUUAAUUGUCCAACAGAGGAUUGAGCAUCA
B14: chr1:228494639:228494729:+|3pUTR|ENSG00000168159|msi1_unk|FALSE|overlapping (ssRNA)
RNA: GGGAGUUCUACAGUCCGACGAUCGCCAUCGUGUCUCAUCUUGCUGUUAUCUCUAGCUCUUUCCCUCCUCCCAUUUCCUUUAGUAGUUGAAUUUUGCAAAGCUUGUAGCAGUAGCUCAGUUGCCUGCAGCAUCCUUGUGUGUAGCAACAGAGGAUUGAGCAUCA
B15: chr10:30313878:30313980:-|CDS|ENSG00000107951|unk|total|mutant (ssRNA)
RNA: GGGAGUUCUACAGUCCGACGAUCUGUUUUUAUAUUUAAGCCCUUCAUGUACUUACUCAUUUUUUCUUCUGUGUAAUAAUCUACCGGGAAGGGAGCAAAACAAACCUGAUUCUUCUCCUCUGUACAUUCAGAAUCCAUUUGAAACAACAGAGGAUUGAGCAUCA
B16: chr3:15254852:15254953:-|3pUTR|ENSG00000131370|msi1|total|mutant (ssRNA)
RNA: GGGAGUUCUACAGUCCGACGAUCAAACUGUUAAUUCUGUCACAGCCUGUAUAUUUCCGUCAUUUGUAAAUCUCUUCAUACAACCGUGACUUCUUUUUUGACUGAUACAGUAUCUUAAUUACAAGGUUAUUUUGUACUUGUCUUCAACAGAGGAUUGAGCAUCA

Target: MSI1 full-length (mouse, UniProt Q61474 1-362)
Assay: nsRBNS (natural sequence RNA bind-n-seq); RBNS binding buffer (assumed for nsRBNS): 25 mM Tris pH 7.5, 150 mM KCl, 3 mM MgCl2, 0.01% Triton X-100, 500 ug/ml BSA, 20 U/ml SUPERase-In, 4 C; UNK is unkempt and MSI1 is Musashi-1; names of the RNAs are library labels; protein concentration not given here; high values mean tight binding

MSI1 full-length, sequence (Q61474 whole entry): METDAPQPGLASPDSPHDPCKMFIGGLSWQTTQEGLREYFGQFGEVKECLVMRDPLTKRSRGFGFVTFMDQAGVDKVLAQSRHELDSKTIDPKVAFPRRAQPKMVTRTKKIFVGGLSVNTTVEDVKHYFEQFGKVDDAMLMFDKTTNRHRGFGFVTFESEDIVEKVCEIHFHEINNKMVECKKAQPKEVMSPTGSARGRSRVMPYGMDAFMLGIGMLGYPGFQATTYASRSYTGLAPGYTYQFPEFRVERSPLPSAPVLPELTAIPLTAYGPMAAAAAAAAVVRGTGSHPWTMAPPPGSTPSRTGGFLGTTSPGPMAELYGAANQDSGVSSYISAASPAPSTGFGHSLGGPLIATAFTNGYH

Binder | binding signal
B1 | 0.483 enrichment R
B2 | 0.297 enrichment R
B3 | 0.348 enrichment R
B4 | 0.362 enrichment R
B5 | 0.822 enrichment R
B6 | 0.448 enrichment R
B7 | 4.58 enrichment R
B8 | 37 enrichment R
B9 | 4.46 enrichment R
B10 | 0.702 enrichment R
B11 | 1.4 enrichment R
B12 | 19.1 enrichment R
B13 | 3.75 enrichment R
B14 | 21.5 enrichment R
B15 | 0.482 enrichment R
B16 | 0.393 enrichment R

From article PMC12136788
